PLCb3 inh: PLC-beta3 (human) inhibition, primary screen; Purified PLC-beta3, fluorogenic substrate, fluorescence; inhibition, % at 12.2 µM; actives 0.18% (n = 370,000); AID 720704; in the data active = inhibition above about 11%;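 also: 0% = median of compound wells on plate and 100% = full blocker control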
PLCg1 inh: inhibitors of human phospholipase C gamma1; P19174; purified PLC-gamma1, fluorogenic substrate, fluorescence; inhibition, % at 12.2 µM; actives 0.84% (n = 370,000); AID 720700; in the data active = inhibition above about 9.5%
AHR activator: human AHR activation; P35869; AHR-responsive luciferase reporter cells, luminescence; activation, % at 5 µM; actives 2.5% (n = 320,000); AID 2796; in the data active = activation above about 47%;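 also: 0% = vehicle wells and 100% = reference agonist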
HIF act: HIF pathway transcriptional activation. U2OS HRE-luciferase reporter, luminescence; normalized: DMSO 0%, desferrioxamine 100%. activation, % at 7.5 µM (by protocol). actives 0.32% (n = 300,000). AID 1910;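 active = mean activation of at least 10% of the iron chelator positive control signal, with at least half of replicates also reaching 10%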
HGIII-sPLA2 inh: Blocks human group III sPLA2 activity; inhibition, % at 12.2 µM; AID 743126; Q9NZ20; QFRET BODIPY PC-A2 liposome hydrolysis, fluorescence; actives 0.56% (n = 370,000);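 active = inhibition above mean plus 3 SD of compounds lying within the high and low control bounds, cut at about 19% in these data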;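 also: 0% = median of test compound wells and 100% = no enzyme DMSO wells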
Target sequence (Q9NZ20 whole entry, looked up): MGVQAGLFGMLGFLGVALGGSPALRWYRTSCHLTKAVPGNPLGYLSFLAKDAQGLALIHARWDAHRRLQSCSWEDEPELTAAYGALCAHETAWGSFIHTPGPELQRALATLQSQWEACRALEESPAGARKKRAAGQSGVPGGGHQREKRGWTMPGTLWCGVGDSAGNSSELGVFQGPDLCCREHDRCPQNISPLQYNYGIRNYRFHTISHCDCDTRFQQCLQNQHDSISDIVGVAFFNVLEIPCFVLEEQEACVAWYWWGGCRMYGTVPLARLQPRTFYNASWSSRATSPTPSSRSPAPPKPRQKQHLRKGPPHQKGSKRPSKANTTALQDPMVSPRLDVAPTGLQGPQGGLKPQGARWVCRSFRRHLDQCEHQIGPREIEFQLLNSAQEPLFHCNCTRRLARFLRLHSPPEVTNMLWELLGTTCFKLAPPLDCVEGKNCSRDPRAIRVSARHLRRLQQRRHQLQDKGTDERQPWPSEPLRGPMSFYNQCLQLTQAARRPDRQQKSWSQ
CR mimetic SO: lowers age-related superoxide in aged yeast cells; S. cerevisiae aged cells, superoxide DHE fluorescence; hits give low values; superoxide response (% of plate mean), % at 10 µM; actives 0.18% (n = 330,000); AID 2690;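 active = superoxide response under a set limit, about three screen SD below normal, cut at about 65% in these data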;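 also: yeast aged for seven days with compound at 30 °C before DHE staining; 100% = average MFI of all compound-treated wells on the plate with controls excluded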
An asterisk follows results filed as active; i = inactive; · = no result shown. The list is not random: actives were taken first. Their share in the collection is about 3.9%.

SMILES	PLCb3 inh	PLCg1 inh	AHR activator	HIF act	HGIII-sPLA2 inh	CR mimetic SO
CCN(CC)CCCNC(=O)c1cc2c(-c3ccc(Cl)cc3)nn(C)c2s1	-23.1	-16.5	54.2*	·	1.9	102.9
Cc1cc(NC(=O)CSc2ccc3nnc(-c4cccs4)n3n2)no1	-72.6	-59.5	48.9*	-0.3	5.9	101.1
Cc1cc2n(n1)SC(Nc1cc(Cl)ccc1Cl)N2 (configuration not stated)	2.9	1.0	62.9*	0.8	10.2	89.3
O=C(c1csc2c1CCCC2)N1CCN(c2ncccn2)CC1	·	·	-1.7	0.4	·	85.2
COc1ccc(C(=O)ON=C(C)c2nccs2)cc1	1.1	-1.0	·	·	4.8	·
Cc1nn(-c2ccccc2)c2sc(C(=O)N3CCN(C(c4ccccc4)c4ccc(Cl)cc4)CC3)cc12 (configuration not stated)	-0.1	-1.6	·	·	1.2	·
O=C(Nc1ccccc1O)c1c(O)c2c([nH]c1=O)CCCC2	-16.8	-13.9	56.8*	3.0	-1.7	98.5
O=C(N/N=C/c1sc2ccccc2c1O)c1ccccc1	·	·	73.5*	5.2	·	99.0
CC1=NN(C(N)=S)C(=O)C1N=Nc1cccc([N+](=O)[O-])c1 (configuration not stated)	-8.8	0.7	63.0*	-0.9	5.0	114.0
Cc1ccc(N(CC(=O)NCc2ccco2)C(=O)CCC(=O)Nc2ccccn2)cc1C	6.4	0.6	6.0	0.1	0.7	93.7
O=C(CCN1C(=O)c2ccccc2S1(=O)=O)Nc1cccc2ccccc12	4.6	0.7	5.6	0.1	5.5	107.7
C(=N\Nc1nc(-c2ccccc2)cs1)/c1ccco1	-20.9	-13.7	110.0*	3.8	17.3	92.5
CC(=O)OC(/C(O)=C(\C#N)c1nc2ccccc2[nH]1)c1ccccc1 (configuration not stated)	0.5	-2.7	49.1*	0.0	-23.6	104.4
NS(=O)(=O)c1ccc(CCNC(=O)c2cnccn2)cc1	-2.6	0.5	0.4	-0.5	2.6	105.9
Cc1cc(/C=C2/NC(=O)N(Cc3ccccc3F)C2=O)c(C)n1C	-37.1	-31.6	76.5*	-0.2	-4.0	91.0
CC(=O)C1=C(C)NC(SCC(=O)c2ccccc2)=C(C#N)C1c1ccco1 (configuration not stated)	·	·	106.6*	1.9	·	109.0
Cc1cc(C)cc(NC(=O)CCc2nc3sc4c(c3c(=O)[nH]2)CCCC4)c1	-24.9	-9.1	58.6*	-0.7	-10.6	95.1
Cc1ccc(OCc2ccc(C(=O)NN)o2)c([N+](=O)[O-])c1	-4.7	1.4	97.2*	0.2	-8.6	81.7
CCN(CC)c1ccc(/C=N/NC(=O)c2c(Cl)cnn2C)c(O)c1	-72.2	-62.5	-5.1	14.9*	18.2	101.8
COCC(=O)Nc1ccc([N+](=O)[O-])cc1OC	3.2	2.1	4.9	0.2	2.4	91.4
Cc1nc(N2CCCCC2)c(C#N)c(C)c1[N+](=O)[O-]	3.3	1.6	-0.2	-1.2	3.7	89.0
ClCc1csc(N/N=C/c2cccs2)n1	·	·	13.5	-0.6	·	114.0
CCOC(=O)c1cnc2ccc(OC)cc2c1Nc1ccc2c(c1)OCCO2	-10.7	-8.1	2.1	-0.2	-1.4	101.9
COc1ccc2cc(C3CC(c4ccco4)=NN3S(=O)(=O)c3ccccc3)c(Cl)nc2c1 (configuration not stated)	-246.0	-241.6	-1.8	1.5	5.7	54.5*
Cc1nn(C(C)C(=O)Nc2ccc3c(c2)OCO3)c(C)c1[N+](=O)[O-] (configuration not stated)	-3.5	-1.2	76.0*	0.5	0.2	94.3
SMILES	PLCb3 inh	PLCg1 inh	AHR activator	HIF act	HGIII-sPLA2 inh	CR mimetic SO
CCOC(=O)c1c(C)nsc1NCc1ccccc1	-8.6	1.0	-1.5	-0.7	11.8	119.1
O=C(c1ccc(Cl)cc1)N1CCC(Oc2cccnc2)CC1	4.0	-0.6	·	·	0.8	·
CCOC(=O)[C@]12CCCC=C1N(Cc1ccccc1)C(=O)[C@H](CC(=O)NCC1CCCCC1)C2	4.5	-2.2	·	·	-10.0	·
Cn1nccc1C(=O)Nc1sc2c(c1C#N)CCCC2	-13.7	-0.9	29.6	3.1	6.5	113.0
COCC(=O)N1CC[C@H]2[C@@H]1c1cc(-c3cccc(OC)c3)ccc1N(C)[C@H]2CO	-16.1	-9.6	·	·	7.1	·
CC[C@@H](C)[C@H](CN[C@H](CNC)C(C)C)NC[C@@H](C)c1ccc(CC(C)C)cc1	-0.2	3.4	1.9	-0.3	13.6	99.4
COc1cc2c(c(O)c1OC)-c1c(cc(OC)c(OC)c1OC)C[C@@H](C)[C@@H](C)C2	1.4	3.2	-1.1	0.0	-9.1	102.9
COc1ccc(S(=O)(=O)Nc2ccc3c(c2)C(=O)N([C@H](C)CO)C[C@H](C)[C@@H](CN(C)C(=O)NC(C)C)O3)cc1	3.2	2.2	0.6	·	1.3	82.5
COC(=O)CSc1nnc(-c2ccc(NS(=O)(=O)c3ccc(C(C)(C)C)cc3)cc2)o1	-6.0	-1.1	·	·	-42.9	·
COC(=O)[C@]12C[C@H](CC(=O)N3CCC(c4ccccc4)CC3)C(=O)N(Cc3ccco3)C1=C[C@H](COCc1ccccc1)O[C@@H]2C	-1.9	2.1	·	·	1.8	·
CCc1nnc(NC(=O)c2cccnc2SC)s1	4.1	4.4	50.5*	0.1	10.1	88.0
CCOc1ccc(OCc2ccc(C(=O)NN)o2)cc1	-3.0	-3.0	22.5	1.4	-11.1	89.0
Cc1ccc(C(NC(=O)C(C)C)c2cc([N+](=O)[O-])c3cccnc3c2O)cc1 (configuration not stated)	-1.9	5.4	17.9	1.0	13.0	111.8
CCC(NC(=O)Cn1c(-c2ccccc2)cc(C(C)=O)c1C)c1ccccc1 (configuration not stated)	3.8	-0.9	·	·	-6.8	·
COc1cccc(OC)c1C(=O)Nc1nnc(-c2ccc(F)cc2)s1	-7.7	-1.7	73.6*	-11.9	-3.5	81.7
O=c1c2c(-c3cccs3)csc2ncn1/N=C/c1ccc(OC(F)F)cc1	-1.3	-0.6	56.3*	0.6	4.4	97.0
Cn1nccc1C(=O)N1CCCC(N2CCN(Cc3ccc4c(c3)OCO4)CC2)C1 (configuration not stated)	-9.4	4.1	·	-0.1	10.1	94.9
CCNC(=S)Nc1cc2oc3ccccc3c2cc1OC	-17.1	-8.6	70.1*	1.9	8.3	89.0
CCc1nnc(N2C(=O)c3cccc4cccc(c34)C2=O)s1	-12.7	-9.7	75.5*	0.2	2.6	112.7
c1ccc(CN=C2NN=C(c3cc4ccccc4o3)CS2)cc1	-2.4	1.0	6.7	1.2	-4.6	102.3
CC(C)n1c2ccccc2c2nc3ccccc3nc21	-395.0	-320.2	56.9*	0.4	1.6	95.6
Cc1cc(C)n(-c2nc3ccccc3nc2Nc2ccc3c(c2)OCO3)n1	-12.1	-7.5	76.1*	-0.1	1.4	99.7
COc1ccc(OC)c(CN2C(=O)CSCC2(C)c2nnnn2C2CCCC2)c1 (configuration not stated)	2.9	-0.5	·	·	-2.9	·
CCOc1cccc(-c2nn3c(-c4cccc(C)c4)nnc3s2)c1	3.8	-2.9	·	·	14.6	·

Screening data as filed in PubChem BioAssay.
